{"source": "PubChem BioAssay (NCI)", "note": "Values joined by “and” are separate entries in the source; they are usually repeats but may differ in a detail not shown here. Equal entries are not always repeated. About 83,000 compounds went through this panel and 20% of them were active in at least one assay; those are over-represented in the sample as a whole.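 96-well plates, one dose, 48 hours. Percent growth reported; active if below 10.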 Active and inactive are the calls of the source. Where a SMILES comes first, the peptide text is derived from it."}
{"system": "CCRF-CEM leukemia", "assay": "NCI-60 one-dose screen, 48 h (100 = growth as untreated, 0 = no growth, -100 = all killed)", "settings": "10 µM", "description": "Growth inhibition of the CCRF-CEM human tumor cell line is measured as a screen for anti-cancer activity. Cells are grown in 96 well plates and exposed to the test compound for 48 hours. Compounds are tested at a single concentration, which is 10^-5 M for most compounds. The reported endpoint is percent growth (GI% or GIPRCNT), where numbers from 0 - 100% represent growth inhibition, and numbers from -100% - 0 represent cell death. For example, a value of 40 represents 60% growth inhibition. A value of 0 means no net growth occurred over the course of the experiment. A value of -40 indicates 40% of cells at the beginning of the experiment died by the end of the experiment. A value of -100 means all cells are dead at the end of the experiment.\nNCI-60 Human Tumor Cell Lines Screen was performed using the standard one-dose NCI protocol, which is described in more detail at https://dtp.cancer.gov/discovery_development/nci-60/default.htm.\nCompounds with GIPRCNT values below 10 were considered active. Activity score was based on GIPRCNT using the following formula: […]\nScore is 0 for GIPRCNT values of 100 or above, 50 for GIPRCNT values of 0, and 100 for GIPRCNT values of -100."}
{"compound": "O=CN1CCCCC1", "growth": "115% (inactive)"}
{"compound": "Cc1cc2ccccc2cn1", "growth": "102% (inactive) and 120% (inactive)"}
{"compound": "O=c1n(CC2CO2)c(=O)n(CC2CO2)c(=O)n1CC1CO1", "note": "(stereo not given)", "growth": "32.5% (inactive)"}
{"compound": "CC(C)C(C)(C)c1ccc(O)cc1", "growth": "105% (inactive)"}
{"compound": "CCCCNc1ccc(Nc2ccccc2)cc1", "growth": "24.5% (inactive)"}
{"compound": "O=C1C=C(Nc2ccccc2)c2ccccc2C1=O", "growth": "65.8% (inactive) and 94.4% (inactive)"}
{"compound": "C#CCOC(=O)Nc1ccccc1", "growth": "112% (inactive)"}
{"compound": "O=C1CSC2=NCCN12", "growth": "102% (inactive) and 88.1% (inactive)"}
{"compound": "NC1CCC(C(=O)O)CC1", "note": "(stereo not given)", "growth": "80.9% (inactive) and 79.5% (inactive)"}
{"compound": "Nc1cc(N)c(N)cc1N", "growth": "89.6% (inactive)"}
{"compound": "NC(Cc1ccccc1)C(=O)NC(Cc1ccccc1)C(=O)O", "note": "(stereo not drawn) (H-Phe-Phe-OH; configuration not given here)", "growth": "118% (inactive) and 98.4% (inactive)"}
{"compound": "c1ccc(CNCCNCc2ccccc2)cc1", "growth": "92.6% (inactive)"}
{"compound": "Nc1ncnc2c1ncn2C1OC(COP(=O)(O)O)C(O)C1O", "note": "(stereo not given)", "growth": "105% (inactive)"}
{"compound": "O=C(CO)C(O)C(O)C(O)C(O)CO", "note": "(stereo not given)", "growth": "103% (inactive) and 105% (inactive)"}
{"compound": "Cc1cc(-c2ccc(N=Nc3ccc4c(S(=O)(=O)O)cc(S(=O)(=O)O)c(N)c4c3O)c(C)c2)ccc1N=Nc1ccc2c(S(=O)(=O)O)cc(S(=O)(=O)O)c(N)c2c1O", "growth": "85.7% (inactive)"}
{"compound": "CN(C)c1ccc(/C=C\\C(=O)c2ccccc2)cc1", "growth": "70.4% (inactive) and 65% (inactive) and 74% (inactive)"}
{"compound": "c1ccc2c(c1)OC1OC2Oc2ccccc21", "growth": "97.6% (inactive)"}
{"compound": "O=C1OC(c2ccccc2)=N/C1=C\\c1ccccc1", "growth": "100% (inactive)"}
{"compound": "CC1(C)COC(=S)N1", "growth": "108% (inactive)"}
{"compound": "Cc1ccc(=O)[nH]n1", "growth": "107% (inactive) and 99.6% (inactive)"}
{"compound": "CC[C@H](CC[C@@H](C)[C@H]1CC[C@H]2[C@@H]3CC=C4C[C@@H](O)CC[C@]4(C)[C@H]3CC[C@]12C)C(C)C", "growth": "91.1% (inactive) and 97.8% (inactive)"}
{"compound": "N#CC(C#N)N=Nc1cc(Cl)ccc1Cl", "growth": "94.7% (inactive)"}
{"compound": "COc1ccc(C(=O)CC(c2ccccc2)C(C#N)c2ccccc2)cc1", "note": "(stereo not given)", "growth": "84.1% (inactive)"}
{"compound": "CC(C)NC(=O)N/C=C(\\C#N)C(N)=O", "growth": "114% (inactive)"}
{"compound": "C/C(=C\\c1ccccc1)c1ccccn1", "growth": "94.5% (inactive)"}
{"compound": "CC(=O)OCC1OC(OC(C)=O)C(OC(C)=O)C(OC(C)=O)C1OC(C)=O", "note": "(stereo not given)", "growth": "95.2% (inactive) and 110% (inactive)"}
{"compound": "CC1CCC2(OC1)OC1CC3C4CC=C5CC(O)CCC5(C)C4CCC3(C)C1C2C", "note": "(stereo not given)", "growth": "-55.7% (active)"}
{"compound": "CCN(CCNS(C)(=O)=O)c1ccc(N)c(C)c1", "growth": "35.7% (inactive)"}
{"compound": "CN1CNC(=O)NC1", "growth": "108% (inactive) and 91.3% (inactive)"}
{"compound": "Oc1ccc(Cc2ccccc2Cl)c(O)c1", "growth": "94.1% (inactive)"}
{"compound": "O=c1[nH]cnc2c1ncn2C1OC(CO)C(O)C1O", "note": "(stereo not given)", "growth": "99.5% (inactive) and 90.3% (inactive) and 69.9% (inactive)"}
{"compound": "CCCCCCCCCCCCCCCCC(C(=O)O)C(O)(CC(=O)O)C(=O)O", "note": "(stereo not given)", "growth": "2.43% (active)"}
{"compound": "CC(=O)Nc1ccc(S(N)(=O)=O)cc1", "growth": "93.2% (inactive) and 100% (inactive)"}
{"compound": "Cl", "growth": "106% (inactive)"}
{"compound": "COc1cc(C(O)C2C(=O)OCC2C2(c3ccc4c(c3)OCO4)SCCCS2)cc(OC)c1OC", "note": "(stereo not given)", "growth": "98.2% (inactive)"}
{"compound": "Nc1ccc2c(O)cc(S(=O)(=O)O)cc2c1", "growth": "74.6% (inactive)"}
{"compound": "CCCCOC(=O)/C=C\\C(=O)NC(N)=O", "growth": "75.2% (inactive)"}
{"compound": "CC1CCC(C(C)C)C(NNC(N)=O)C1", "note": "(stereo not given)", "growth": "106% (inactive)"}
{"compound": "NC(Cc1c[nH]c2ccccc12)C(=O)O", "note": "(stereo not given)", "growth": "105% (inactive) and 102% (inactive)"}
{"compound": "CC(=O)NCC(=O)c1ccc([N+](=O)[O-])cc1", "growth": "99.5% (inactive)"}
